# The source made the active and inactive calls. How the source made its calls: active means hit-call score of the fitted dose curve at least 0.9, where 1 is the maximum; inactive means score below 0.9.
# Key:
# Conditions in all cases: mRNA level, 48 h; actives raise or lower the signal
# [1] = read-out: Cytochrome P450 (CYP24A1), CYP24A1 (gene 1591); assay: LTEA_HepaRG_CYP24A1: Life Technologies and Expression Analysis (LTEA) Assay for Cytochrome P450 (CYP24A1) using HepaRG (AID 2283478)
# How it was run: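 qRT-PCR read-out: CYP24A1 transcript levels normalized to three housekeeping genes, bidirectional curve fits against 0.5% DMSO baseline. Human HepaRG cells treated 48 h with chemicals at eight concentrations from 100 uM in half-log steps.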
# [2] = read-out: Cytochrome P450 (CYP1A2), CYP1A2 (gene 1544); assay: LTEA_HepaRG_CYP1A2: Life Technologies and Expression Analysis (LTEA) Assay for Cytochrome P450 (CYP1A2) using HepaRG (AID 2283479)
# How it was run: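 HepaRG, 48 h exposure, top 100 uM, half-log 8-pt, 0.5% DMSO vehicle, duplicates. Readout: TaqMan qRT-PCR of CYP1A2 mRNA, housekeeping-normalized (ACTB/GAPDH/POLR2A). Gain/loss fit relative to DMSO baseline.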
# [3] = read-out: cysteine-aspartic acid protease (CASP8), CASP8 (gene 841); assay: LTEA_HepaRG_CASP8: Life Technologies and Expression Analysis (LTEA) Assay for cysteine-aspartic acid protease (CASP8) using HepaRG (AID 2283480)
# How it was run: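 qRT-PCR readout of CASP8 mRNA, normalized to three housekeeping genes, after 48 h chemical exposure of HepaRG cells; 8-point half-log series, top 100 uM, 0.5% DMSO vehicle. Bidirectional curve fitting against DMSO baseline.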
# [4] = read-out: Cytochrome P450 2C19 (Homo sapiens) (UniProt P33261); assay: LTEA_HepaRG_CYP2C19: Life Technologies and Expression Analysis (LTEA) Assay for CYP2C19 using HepaRG (AID 2283482)
# How it was run: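 HepaRG, 48 h chemical exposure, 8-pt half-log series from 100 uM in 0.5% DMSO, duplicates. Readout: CYP2C19 mRNA by TaqMan qRT-PCR, housekeeping-normalized. Bidirectional fit vs DMSO baseline; phenobarbital 1mM as induction control.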
# CYP2C8 (gene 1558) = assay: LTEA_HepaRG_CYP2C8: Life Technologies and Expression Analysis (LTEA) Assay for CYP2C8 using HepaRG (AID 2283483)
# How it was run: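 HepaRG (human liver line), 48 h chemical exposure, 8-pt half-log series from 100 uM, 0.5% DMSO vehicle. Readout: CYP2C8 transcript by qRT-PCR, housekeeping-normalized. Bidirectional fit vs DMSO baseline.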
# CYP2E1 (gene 1571) = assay: LTEA_HepaRG_CYP2E1: Life Technologies and Expression Analysis (LTEA) Assay for CYP2E1 using HepaRG (AID 2283485)
# How it was run: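 CYP2E1 transcript was measured by TaqMan qRT-PCR in human HepaRG cultures after 48 h chemical exposure (top 100 uM, half-log steps, 0.5% DMSO vehicle). Housekeeping-gene normalization; gain or loss fitted relative to DMSO baseline.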
# CYP4A11 (gene 1579) = assay: LTEA_HepaRG_CYP4A11: Life Technologies and Expression Analysis (LTEA) Assay for CYP4A11 using HepaRG (AID 2283486)
# How it was run: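 CYP4A11 transcript levels were quantified by TaqMan qRT-PCR after HepaRG human liver cells were treated for 48 hours with test chemicals (top 100 uM, half-log dilutions, 0.5% DMSO). Gain or loss of signal was fitted relative to DMSO.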
# [5] = read-out: Cytochrome P450 3A4 (Homo sapiens) (UniProt P08684); assay: LTEA_HepaRG_CYP3A4: Life Technologies and Expression Analysis (LTEA) Assay for CYP3A4 using HepaRG (AID 2283487)
# How it was run: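 HepaRG, 48 h exposure, 8-pt CRC from 100 uM (half-log), 0.5% DMSO, duplicates; serum-free induction medium. Readout: CYP3A4 mRNA, qRT-PCR, ACTB/GAPDH/POLR2A normalization. Bidirectional fit vs DMSO.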
# [6] = read-out: DNA damage-inducible transcript 3 (DDIT3), DDIT3 (gene 1649); assay: LTEA_HepaRG_DDIT3: Life Technologies and Expression Analysis (LTEA) Assay for DNA damage-inducible transcript 3 (DDIT3) using HepaRG (AID 2283488)
# How it was run: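 qRT-PCR readout (Fluidigm TaqMan), housekeeping-normalized to ACTB, GAPDH, POLR2A. HepaRG cells, 48 h exposure, 8-point half-log series from 100 uM in 0.5% DMSO, duplicates. Gain or loss of signal fitted against DMSO baseline.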
# [7] = read-out: Pro-epidermal growth factor (Homo sapiens) (UniProt P01133); assay: LTEA_HepaRG_EGF: Life Technologies and Expression Analysis (LTEA) Assay for Epidermal growth factor (EGF) using HepaRG (AID 2283489)
# How it was run: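 qRT-PCR readout of EGF transcript after 48 h chemical exposure of HepaRG cells; eight concentrations from 100 uM down in half-log steps, duplicate wells, 0.5% DMSO vehicle. Bidirectional curve fitting against DMSO baseline.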
# [8] = read-out: Early growth response protein 1 (EGR1) transcription factor, EGR1 (gene 1958); assay: LTEA_HepaRG_EGR1: Life Technologies and Expression Analysis (LTEA) Assay for Early growth response protein 1 (EGR1) transcription factor using HepaRG (AID 2283490)
# How it was run: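 HepaRG, 48 h exposure, 8-pt half-log series from 100 uM, 0.5% DMSO vehicle; EGR1 transcript by TaqMan qRT-PCR (Fluidigm array), housekeeping-normalized; bidirectional fit relative to DMSO baseline.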
# [9] = read-out: Ezrin (EZR), EZR (gene 7430); assay: LTEA_HepaRG_EZR: Life Technologies and Expression Analysis (LTEA) Assay for Ezrin (EZR) using HepaRG (AID 2283491)
# How it was run: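 Read-out is EZR transcript level by qRT-PCR, normalized to three housekeeping genes and fitted bidirectionally against the DMSO control. Human HepaRG cells received test chemicals for 48 h at eight half-log concentrations up to 100 uM in 0.5% DMSO.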
# [10] = read-out: Cytochrome P450 3A7 (Homo sapiens) (UniProt P24462); assay: LTEA_HepaRG_CYP3A7: Life Technologies and Expression Analysis (LTEA) Assay for CYP3A7 using HepaRG (AID 2283492)
# How it was run: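 CYP3A7 transcript levels were read by TaqMan qRT-PCR on Fluidigm arrays after 48 h chemical exposure of human HepaRG cells, with housekeeping-gene normalisation. Eight half-log concentrations up to 100 uM in 0.5% DMSO were tested in duplicate.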
# CYP3A5 (gene 1577) = assay: LTEA_HepaRG_CYP3A5: Life Technologies and Expression Analysis (LTEA) Assay for CYP3A5 using HepaRG (AID 2283493)
# How it was run: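 qRT-PCR read-out: CYP3A5 transcript in HepaRG lysates, housekeeping-normalized (ACTB/GAPDH/POLR2A), fitted bidirectionally against 0.5% DMSO baseline. Exposure 48 h, eight half-log concentrations up to 100 uM, duplicates.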
# [11] = read-out: Fatty Acid-Binding Protein 1 (FABP1), FABP1 (gene 2168); assay: LTEA_HepaRG_FABP1: Life Technologies and Expression Analysis (LTEA) Assay for Fatty Acid-Binding Protein 1 (FABP1) using HepaRG (AID 2283494)
# How it was run: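 qRT-PCR readout of FABP1 transcript (normalized to three housekeeping genes) after 48 h chemical exposure of HepaRG cells; eight concentrations, half-log steps, max 100 uM, 0.5% DMSO vehicle; gain or loss fitted relative to DMSO baseline.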
# [12] = read-out: Cytochrome P450 4A22 (Homo sapiens) (UniProt Q5TCH4); assay: LTEA_HepaRG_CYP4A22: Life Technologies and Expression Analysis (LTEA) Assay for Cytochrome P450 4A22 (CYP4A22) using HepaRG (AID 2283495)
# How it was run: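 HepaRG, 48 h post-plating -> serum-free induction medium; dosed 48 h, duplicate, 8 conc. (100 uM top, half-log), 0.5% DMSO. Readout: CYP4A22 mRNA by qRT-PCR, ACTB/GAPDH/POLR2A normalization; gain/loss fit relative to DMSO.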
# [13] = read-out: Cytochrome P450 7A1 (Homo sapiens) (UniProt P22680); assay: LTEA_HepaRG_CYP7A1: Life Technologies and Expression Analysis (LTEA) Assay for Cytochrome P450 7A1 (CYP7A1) using HepaRG (AID 2283496)
# How it was run: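 Using 0.5% DMSO as vehicle and baseline, chemicals were tested in duplicate over an 8-point range from 100 uM on HepaRG cells for 48 h; qRT-PCR signals were normalised to ACTB, GAPDH and POLR2A.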
# [14] = read-out: Glutathione S-Transferase (GSTA2), GSTA2 (gene 2939); assay: LTEA_HepaRG_GSTA2: Life Technologies and Expression Analysis (LTEA) Assay for Glutathione S-Transferase (GSTA2) using HepaRG (AID 2283497)
# How it was run: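 qRT-PCR readout of GSTA2 transcript, normalized to three housekeeping genes, fitted bidirectionally against 0.5% DMSO baseline. Differentiated HepaRG cells received compound for 48 h at 8 concentrations (top 100 uM, half-log steps).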
# CYP2C9 (gene 1559) = assay: LTEA_HepaRG_CYP2C9: Life Technologies and Expression Analysis (LTEA) Assay for CYP2C9 using HepaRG (AID 2283484)
# How it was run: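 HepaRG, 48 h dosing, 8-pt half-log series, top 100 uM, 0.5% DMSO vehicle. Read-out: CYP2C9 transcript by TaqMan qRT-PCR, housekeeping-normalized (ACTB/GAPDH/POLR2A). Gain or loss fitted vs DMSO baseline.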
# [15] = read-out: Cytochrome P450 (CYP2B6), CYP2B6 (gene 1555); assay: LTEA_HepaRG_CYP2B6: Life Technologies and Expression Analysis (LTEA) Assay for Cytochrome P450 (CYP2B6) using HepaRG (AID 2283481)
# How it was run: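 Read-out is CYP2B6 mRNA by TaqMan qRT-PCR, normalized to three housekeeping genes and fitted bidirectionally against 0.5% DMSO baseline. Human HepaRG cells received test chemicals for 48 h, top concentration 100 uM, half-log dilutions.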
# Chain of Cytochrome P450 3A4 (Homo sapiens) (P08684 whole entry, looked up): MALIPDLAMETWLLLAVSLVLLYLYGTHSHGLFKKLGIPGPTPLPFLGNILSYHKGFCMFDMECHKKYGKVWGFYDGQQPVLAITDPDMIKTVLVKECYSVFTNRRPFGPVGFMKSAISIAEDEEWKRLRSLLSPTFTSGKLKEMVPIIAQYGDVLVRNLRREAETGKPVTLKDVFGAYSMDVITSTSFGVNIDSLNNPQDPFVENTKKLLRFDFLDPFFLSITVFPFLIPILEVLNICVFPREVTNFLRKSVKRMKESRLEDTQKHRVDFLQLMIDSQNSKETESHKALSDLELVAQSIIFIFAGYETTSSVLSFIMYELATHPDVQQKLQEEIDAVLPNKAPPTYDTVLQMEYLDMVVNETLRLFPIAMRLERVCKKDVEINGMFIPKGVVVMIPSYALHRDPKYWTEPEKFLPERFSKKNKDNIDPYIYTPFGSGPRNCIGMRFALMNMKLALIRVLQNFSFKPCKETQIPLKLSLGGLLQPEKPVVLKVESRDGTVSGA
# Chain of Cytochrome P450 3A7 (Homo sapiens) (P24462 whole entry, looked up): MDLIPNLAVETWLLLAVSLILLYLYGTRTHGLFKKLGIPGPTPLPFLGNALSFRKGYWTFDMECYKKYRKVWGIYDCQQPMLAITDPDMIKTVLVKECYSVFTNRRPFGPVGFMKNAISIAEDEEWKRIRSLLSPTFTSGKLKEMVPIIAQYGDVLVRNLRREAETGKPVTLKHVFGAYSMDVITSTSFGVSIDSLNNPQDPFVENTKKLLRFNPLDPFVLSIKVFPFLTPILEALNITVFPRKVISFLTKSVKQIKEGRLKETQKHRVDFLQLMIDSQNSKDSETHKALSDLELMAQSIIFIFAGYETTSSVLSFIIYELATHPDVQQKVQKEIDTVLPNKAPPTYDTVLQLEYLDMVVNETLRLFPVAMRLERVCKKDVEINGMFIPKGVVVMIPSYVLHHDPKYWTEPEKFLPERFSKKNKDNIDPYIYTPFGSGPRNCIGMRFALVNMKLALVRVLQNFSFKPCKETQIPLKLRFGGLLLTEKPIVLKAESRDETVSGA
# Chain of Cytochrome P450 2C19 (Homo sapiens) (P33261 whole entry, looked up): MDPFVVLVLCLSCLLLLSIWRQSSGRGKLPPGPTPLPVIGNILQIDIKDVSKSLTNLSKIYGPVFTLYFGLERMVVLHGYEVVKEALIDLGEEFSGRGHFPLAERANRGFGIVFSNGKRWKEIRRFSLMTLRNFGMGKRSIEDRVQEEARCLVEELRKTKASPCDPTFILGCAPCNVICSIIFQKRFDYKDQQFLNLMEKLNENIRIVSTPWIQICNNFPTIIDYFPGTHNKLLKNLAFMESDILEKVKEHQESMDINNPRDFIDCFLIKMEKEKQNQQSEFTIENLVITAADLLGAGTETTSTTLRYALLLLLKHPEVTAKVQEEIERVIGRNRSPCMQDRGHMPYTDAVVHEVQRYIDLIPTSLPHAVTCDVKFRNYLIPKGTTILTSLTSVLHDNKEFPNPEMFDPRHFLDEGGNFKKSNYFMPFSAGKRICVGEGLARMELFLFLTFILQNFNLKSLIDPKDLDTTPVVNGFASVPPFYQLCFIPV
compound,measurement,setting,value
C=CCc1ccc(O)c(OC)c1,outcome,[1],inactive
same,outcome,[2],inactive
same,outcome,[3],inactive
same,outcome,[4],inactive
same,outcome,CYP2C8 (gene 1558),inactive
same,outcome,CYP2E1 (gene 1571),inactive
same,outcome,CYP4A11 (gene 1579),inactive
same,outcome,[5],inactive
same,outcome,[6],inactive
same,outcome,[7],inactive
same,outcome,[8],inactive
same,outcome,[9],inactive
same,outcome,[10],inactive
same,outcome,CYP3A5 (gene 1577),inactive
same,outcome,[11],inactive
same,outcome,[12],inactive
same,outcome,[13],inactive
same,outcome,[14],inactive
Cc1ccc(C)c(C)c1,outcome,[1],inactive
same,outcome,[2],inactive
same,outcome,[3],inactive
same,outcome,[4],inactive
same,outcome,CYP2C8 (gene 1558),inactive
same,outcome,CYP2C9 (gene 1559),inactive
same,outcome,CYP2E1 (gene 1571),inactive
same,outcome,CYP4A11 (gene 1579),inactive
same,outcome,[5],inactive
same,outcome,[6],inactive
same,outcome,[7],inactive
same,outcome,[8],inactive
same,outcome,[9],inactive
same,outcome,[10],inactive
same,outcome,CYP3A5 (gene 1577),inactive
same,outcome,[11],inactive
same,outcome,[12],inactive
same,outcome,[13],inactive
C1CCC(SSC2CCCCC2)CC1,outcome,[1],inactive
same,outcome,[2],inactive
same,outcome,[3],inactive
same,outcome,[15],inactive
same,outcome,CYP2E1 (gene 1571),inactive
same,outcome,CYP4A11 (gene 1579),inactive
same,outcome,[5],inactive
same,outcome,[6],inactive
same,outcome,[7],inactive
same,outcome,[8],inactive
same,outcome,[9],inactive
same,outcome,[10],inactive
same,outcome,CYP3A5 (gene 1577),inactive
same,outcome,[11],inactive
same,outcome,[12],inactive
same,outcome,[13],inactive
same,outcome,[14],inactive
CC(C)c1ccc(C(=O)N=C(N)N)cc1S(C)(=O)=O,outcome,[1],inactive
same,AC50,[2],452 nM (active)
same,AC50,[3],409 nM (active)
same,AC50,[15],464 nM (active)
same,outcome,CYP2C9 (gene 1559),inactive
same,outcome,CYP2E1 (gene 1571),inactive
same,AC50,CYP4A11 (gene 1579),297 nM (active)
same,AC50,[5],9240 nM (active)
same,AC50,[6],545 nM (active)
same,AC50,[7],690 nM (active)
same,AC50,[8],337 nM (active)
same,outcome,[9],inactive
same,AC50,[10],740 nM (active)
same,outcome,CYP3A5 (gene 1577),inactive
same,outcome,[11],inactive
same,AC50,[12],8370 nM (active)
same,outcome,[13],inactive
same,outcome,[14],inactive

# Source: PubChem BioAssay (EPA / NIEHS)
